From PubChem BioAssay (EPA / NIEHS)
Results filed as inconclusive are left out. The source made the active and inactive calls. Rule for the calls: active = hit-call score of the fitted dose curve at least 0.9, where 1 is the maximum; inconclusive = response in the unintended direction; inactive = score below 0.9.

Target: Peroxisome proliferator-activated receptor gamma (Homo sapiens) (UniProt P37231)
Assay: ATG_PPARg_TRANS: Attagene TRANS-FACTORIAL HepG2 Assay for human Peroxisome Proliferator-activated Receptor-gamma (PPARg) (AID 2283007)
Method in brief: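 HepG2 cells are transiently transfected with GAL4-UAS reporter units driven by chimeric NR-Gal4 fusions and dosed for 24 h. Reporter mRNA is quantified by RT-PCR, 6-FAM labelling, HpaI digestion and capillary electrophoresis. Induction is scored against DMSO.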

Peroxisome proliferator-activated receptor gamma (Homo sapiens), sequence (P37231 whole entry, looked up): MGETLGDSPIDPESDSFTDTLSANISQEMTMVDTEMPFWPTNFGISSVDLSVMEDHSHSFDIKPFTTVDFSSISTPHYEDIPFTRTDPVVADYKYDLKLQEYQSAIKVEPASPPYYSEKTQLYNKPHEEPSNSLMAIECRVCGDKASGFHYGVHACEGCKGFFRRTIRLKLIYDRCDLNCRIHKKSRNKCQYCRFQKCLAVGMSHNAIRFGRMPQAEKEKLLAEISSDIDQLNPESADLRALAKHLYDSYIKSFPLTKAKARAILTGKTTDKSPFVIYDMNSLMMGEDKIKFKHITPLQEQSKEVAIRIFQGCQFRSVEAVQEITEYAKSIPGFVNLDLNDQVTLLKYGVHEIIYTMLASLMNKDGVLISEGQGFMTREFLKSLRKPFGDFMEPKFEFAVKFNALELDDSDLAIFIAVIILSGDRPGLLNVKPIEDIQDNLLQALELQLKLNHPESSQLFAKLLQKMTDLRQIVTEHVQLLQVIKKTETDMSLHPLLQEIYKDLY

SMILES | outcome | AC50
CC(=O)OC1C2(C)CCC(C2)C1(C)C (configuration not stated) | inactive | –
CCN(Cc1cccc(S(=O)(=O)O)c1)c1ccc(C(=C2C=CC(=[N+](CC)Cc3cccc(S(=O)(=O)[O-])c3)C=C2)c2ccccc2)cc1 | – | 31.1 µM (active)
Cc1ccc([N+](=O)[O-])cc1S(=O)(=O)O | inactive | –
CCCCCc1ccc(Cl)cc1 | inactive | –
CC(=O)OCC(=O)[C@@]12N=C(C)O[C@@H]1C[C@H]1[C@@H]3CCC4=CC(=O)C=C[C@]4(C)[C@H]3[C@@H](O)C[C@@]12C | inactive | –
c1cc(N(CC2CO2)CC2CO2)ccc1OCC1CO1 (configuration not stated) | inactive | –
CCCCCCC1(C)CCC(=O)O1 (configuration not stated) | inactive | –
CCOC(=O)CC | inactive | –
O=C(C(Cl)Cl)N1CCOC12CCCCC2 | inactive | –
CC1=CC[C@H](C(C)C)C=C1 | – | 27.9 µM (active)
COC(=O)c1cc(Cl)ccc1[N+](=O)[O-] | – | 19.7 µM (active)
O=C1CCCCCN1SSN1CCCCCC1=O | inactive | –
OCCCS | inactive | –
C[Si](C)(CCCN)O[Si](C)(C)CCCN | inactive | –
CC(C)CCCCCOC(=O)CCS | inactive | –
SCCc1cnccn1 | inactive | –
CN(C)c1ccc(C(=N)c2ccc(N(C)C)cc2)cc1 | – | 26.6 µM (active)
CCN(CCC#N)c1ccc(N=Nc2c(Cl)cc([N+](=O)[O-])cc2Cl)cc1 | – | 16.3 µM (active)
C=CC(=O)OCCOC1C2CCC1C1CC=CC12 (configuration not stated) | inactive | –
CC(C)(C)c1ccc(OC(=O)c2ccccc2O)cc1 | inactive | –
O=C1c2ccccc2C(=O)C1c1nc2ccccc2c(Br)c1O | – | 11.5 µM (active)
CCCCCCCCCCc1ccccc1 | inactive | –
CC(C)(C)c1ccc(N)cc1 | inactive | –
COC(=O)C1=C(C)NC(C)=C(C(=O)OCC(C)C)C1c1ccccc1[N+](=O)[O-] (configuration not stated) | – | 6.19 µM (active)
O=C(/C=C/C=C/c1ccc2c(c1)OCO2)N1CCCCC1 | – | 6.43 µM (active)
C=C(C)[C@@H]1CCC2=CCC[C@@H](C)[C@]2(C)C1 | inactive | –

Target: Nuclear receptor subfamily 1 group I member 2 (Homo sapiens) (UniProt O75469)
Assay: ATG_PXR_TRANS: Attagene TRANS-FACTORIAL HepG2 Assay for human Pregnane X Receptor (PXR) (AID 2283008)
Method in brief: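 Multiplexed TRANS reporter panel in HepG2; this component tracks PXR-Gal4-driven reporter mRNA after 24 h dosing, measured by RT-PCR with capillary electrophoresis fluorescence, fitted against DMSO.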

Nuclear receptor subfamily 1 group I member 2 (Homo sapiens), sequence (O75469 whole entry, looked up): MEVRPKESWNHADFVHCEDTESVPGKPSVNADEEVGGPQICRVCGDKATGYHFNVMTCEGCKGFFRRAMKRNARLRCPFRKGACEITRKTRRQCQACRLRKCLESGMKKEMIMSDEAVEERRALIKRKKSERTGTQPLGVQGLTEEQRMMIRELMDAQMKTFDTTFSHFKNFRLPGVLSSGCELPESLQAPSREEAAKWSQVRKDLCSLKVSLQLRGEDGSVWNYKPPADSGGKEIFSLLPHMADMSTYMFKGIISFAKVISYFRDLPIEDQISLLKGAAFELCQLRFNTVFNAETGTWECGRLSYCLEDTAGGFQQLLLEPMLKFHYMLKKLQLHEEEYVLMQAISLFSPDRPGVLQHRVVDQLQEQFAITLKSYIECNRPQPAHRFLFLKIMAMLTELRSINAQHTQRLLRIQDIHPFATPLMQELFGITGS

SMILES | AC50 | outcome
O=C(Oc1ccccc1)c1ccc2ccccc2c1O | 16.9 µM (active) | –
CC(=O)OC1C2(C)CCC(C2)C1(C)C (configuration not stated) | – | inactive
CCN(Cc1cccc(S(=O)(=O)O)c1)c1ccc(C(=C2C=CC(=[N+](CC)Cc3cccc(S(=O)(=O)[O-])c3)C=C2)c2ccccc2)cc1 | – | inactive
Cc1ccc([N+](=O)[O-])cc1S(=O)(=O)O | – | inactive
CCCCCc1ccc(Cl)cc1 | – | inactive
CC(=O)OCC(=O)[C@@]12N=C(C)O[C@@H]1C[C@H]1[C@@H]3CCC4=CC(=O)C=C[C@]4(C)[C@H]3[C@@H](O)C[C@@]12C | – | inactive
c1cc(N(CC2CO2)CC2CO2)ccc1OCC1CO1 (configuration not stated) | – | inactive
O=C(O)C(c1ccc(Cl)cc1)c1ccc(Cl)cc1 | – | inactive
CCCCCCC1(C)CCC(=O)O1 (configuration not stated) | 33.2 µM (active) | –
CCOC(=O)CC | – | inactive
O=C(C(Cl)Cl)N1CCOC12CCCCC2 | – | inactive
CC1=CC[C@H](C(C)C)C=C1 | 0.822 µM (active) | –
Cc1cc(=O)n(-c2ccccc2)n1C | – | inactive
COC(=O)c1cc(Cl)ccc1[N+](=O)[O-] | – | inactive
C[Si](C)(CCCN)O[Si](C)(C)CCCN | – | inactive
CC(C)CCCCCOC(=O)CCS | 27.1 µM (active) | –
CCCCCCOC(=O)C(C)CC (configuration not stated) | – | inactive

SMILES | AC50 | outcome
SCCc1cnccn1 | – | inactive
CN(C)c1ccc(C(=N)c2ccc(N(C)C)cc2)cc1 | – | inactive
CCN(CCC#N)c1ccc(N=Nc2c(Cl)cc([N+](=O)[O-])cc2Cl)cc1 | 1.05 µM (active) | –
C=CC(=O)OCCOC1C2CCC1C1CC=CC12 (configuration not stated) | – | inactive
CC(C)(C)c1ccc(OC(=O)c2ccccc2O)cc1 | – | inactive
O=C1c2ccccc2C(=O)C1c1nc2ccccc2c(Br)c1O | – | inactive
CCCCCCCCCCc1ccccc1 | – | inactive
CCCCC(CC)CCC(CC(C)C)OS(=O)(=O)O (configuration not stated) | 5.35 µM (active) | –
O=C(O)CC(C(=O)O)C(CC(=O)O)C(=O)O (configuration not stated) | – | inactive
CC(C)(C)c1ccc(N)cc1 | – | inactive
NNC(=O)c1cccc(C(=O)NN)c1 | – | inactive
COC(=O)c1ccccc1OC | – | inactive
O=C(/C=C/C=C/c1ccc2c(c1)OCO2)N1CCCCC1 | 0.893 µM (active) | –
CCOCC(=O)O | – | inactive
C=C(C)[C@@H]1CCC2=CCC[C@@H](C)[C@]2(C)C1 | 2.72 µM (active) | –
CC(C)c1ccc2cc(C(C)C)ccc2c1 | 7.42 µM (active) | –

Target: human Retinoic Acid Receptor gamma (RARg), RARG (gene 5916) (UniProt P13631)
Assay: ATG_RARg_TRANS: Attagene TRANS-FACTORIAL HepG2 Assay for human Retinoic Acid Receptor gamma (RARg) (AID 2283009)
Method in brief: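 Transactivation of exogenous RARg-Gal4 fusion measured as reporter transcript induction after 24 h in transfected HepG2 cells. RNA reverse-transcribed, amplified, fluorescently labeled and resolved by capillary electrophoresis; increase relative to DMSO.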

human Retinoic Acid Receptor gamma (RARg), RARG (gene 5916), sequence (P13631 whole entry, looked up): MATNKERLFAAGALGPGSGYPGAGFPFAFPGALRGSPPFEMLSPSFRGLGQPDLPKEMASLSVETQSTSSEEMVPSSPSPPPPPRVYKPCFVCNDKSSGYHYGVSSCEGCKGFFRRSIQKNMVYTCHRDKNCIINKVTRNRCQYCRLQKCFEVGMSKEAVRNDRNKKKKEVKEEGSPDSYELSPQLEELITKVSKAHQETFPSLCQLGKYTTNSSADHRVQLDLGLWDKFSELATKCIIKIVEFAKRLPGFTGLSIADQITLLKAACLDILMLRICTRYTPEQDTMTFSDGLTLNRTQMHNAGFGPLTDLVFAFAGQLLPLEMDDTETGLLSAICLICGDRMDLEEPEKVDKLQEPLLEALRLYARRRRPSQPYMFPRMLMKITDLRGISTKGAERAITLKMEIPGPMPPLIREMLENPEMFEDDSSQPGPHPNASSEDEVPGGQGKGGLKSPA

SMILES | outcome
c1cc(N(CC2CO2)CC2CO2)ccc1OCC1CO1 (configuration not stated) | inactive
O=C(C(Cl)Cl)N1CCOC12CCCCC2 | inactive
Cc1cc(=O)n(-c2ccccc2)n1C | inactive
C[Si](C)(CCCN)O[Si](C)(C)CCCN | inactive
CN(C)c1ccc(C(=N)c2ccc(N(C)C)cc2)cc1 | inactive
CCN(CCC#N)c1ccc(N=Nc2c(Cl)cc([N+](=O)[O-])cc2Cl)cc1 | inactive
O=C(O)CC(C(=O)O)C(CC(=O)O)C(=O)O (configuration not stated) | inactive
NNC(=O)c1cccc(C(=O)NN)c1 | inactive
